About 83,000 compounds went through this panel and 20% of them were active in at least one assay; those are over-represented in the sample as a whole.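 Method: cells in 96-well plates; compound added at one concentration; 48 h incubation; percent growth measured; values under 10 scored active.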 A number with no mark means an inactive call.

We go through 37 compounds from PubChem BioAssay (NCI).

The first assay concerns SK-MEL-28 melanoma. Briefly: NCI-60 one-dose screen, 48 h (100 = growth as untreated, 0 = no growth, -100 = all killed). Particulars: 10 µM unless noted.
`Nc1nc(Cl)cc(Cl)n1`: the growth was 119%.
With `CCCCCCCCCCCCCCCCOc1ccccc1NC(=O)CC(C)=O`, the growth was 103%.
The same measure, in the same setting: the same measure for `Cc1cc(Cc2ccccc2)c(O)c(Cc2ccccc2)c1`: 106%; for `Nc1cc(N)ncn1`: 98.9%; for `CC(C)(C)NCCC(O)c1cc(C(F)(F)F)nc2c(C(F)(F)F)cccc12` (centres undefined): 117%.
On the same count and under the same terms, under `C=C(OC(C)=O)c1ccccc1` stands 118%.
Same read-out and setting: the same measure for `O=Cc1c(O)c2ccccc2[nH]c1=O`: 107%; for `CN=S(=O)(OCCCCCOS(=O)(=NC)c1ccc(C)cc1)c1ccc(C)cc1` (centres undefined): 93.5%; for `CCOC(=O)c1c(C)[nH]c(C)c1C=O`: 109%.
Take `O=C(NCc1ccccc1)/C(=C/c1ccccc1)NC(=O)c1ccccc1`: the growth was 117%.
Same read-out and setting: under `O=c1cc(Cl)nc2ccccn12` stands 101%; under `Oc1cc(O)c2c(c1)O[C@H](c1ccc(O)c(O)c1)[C@@H](O)C2`, 110%.
Still for that read-out and setting: under `CCOP(=O)(NC(c1ccccc1)c1ccccc1)OCC` stands 106%; under `Cc1ccc2nc(N)nnc2c1`, 110%.
Still for that read-out and setting: under `Cc1ccc(S(N)(=O)=O)cc1Cl` stands 108%.
For the compound `Nc1cc2ccccc2c(O)c1O`, the growth was 110%.
Still for that read-out and setting: the same measure for `CC(C)N1CC(=O)N2CSCC2C1=O` (centres undefined): 111%; for `CCOC(=N)CC(=O)Nc1cccc(C)c1Cl`: 105%; for `Cc1cc2c(C(C)C)c(O)c(O)c(C=Nc3ccccc3[N+](=O)[O-])c2c(O)c1-c1c(C)cc2c(C(C)C)c(O)c(O)c(C=Nc3ccccc3[N+](=O)[O-])c2c1O`: 98.3%.
For `Cc1cc(C(=O)NN)c(C#N)c(=O)[nH]1`, the growth is 91.8%.
Still for that read-out and setting: the same measure for `COC1OC(CO)C(OC)C(O)C1O` (centres undefined): 95.9%; for `CCOC(=O)/C(O)=C(\C=N\C(=S)Nc1ccc(Cl)c(Cl)c1)C(=O)OCC`: 109%.
For `O=C(c1ccccc1)c1ccc(-c2ccc(O)cc2)cc1`, the growth is 75.1%.
Same read-out and setting: under `CC(=O)C1C(=O)C(=O)N(c2cccc([N+](=O)[O-])c2)C1=O` (centres undefined) stands 107%.
On the same count and under the same terms, the same measure for `CCOC(OCC)C(=O)c1ccccc1`: 104%; for `Cc1ccc(O)c(N)c1`: 122%.
Still for that read-out and setting: under `COC(=O)c1ccccc1C(=O)c1c(C)cc(C)cc1C` stands 94.9%; under `COc1cc(-c2ccc(NC(=O)CC(C)=O)c(OC)c2)ccc1NC(=O)CC(C)=O`, 111%.
In the case of `Oc1cccc(CNC2CCCCC2)c1`, the growth was 110%.
Same read-out and setting: the same measure for `COc1ccc(C(=O)C(=O)c2ccccc2)cc1`: 110%.
Same read-out and setting: under `CSc1cnc2ccccc2n1` stands 110%; under `Nc1ccc2c(c1)Cc1cc(N)c(N)cc1-2`, 107%.
On the same count and under the same terms, under `CCCCN(C(=O)CC)c1ccccc1` stands 104%.
As for `Nc1c(Br)cc(O)c2c1C(=O)c1ccccc1C2=O`, the growth is 112%.
On the same count and under the same terms, the same measure for `CC(=O)N(C(C)=O)c1ccc(C)cc1`: 107%.
On the same count and under the same terms, the same measure for `Cc1cc(CC(=O)NCCO)n(CCO)c(=O)c1`: 118%.
Still for that read-out and setting: under `CCOC(=O)c1ccc(NC(C)=O)o1` stands 118%.

The test system of another assay is SK-MEL-2 melanoma. The assay is described as above. The note with it: 10 µM unless noted.
Consider `Nc1nc(Cl)cc(Cl)n1`, for which the growth was 96%.
As for `CCCCCCCCCCCCCCCCOc1ccccc1NC(=O)CC(C)=O`, the growth is 92.1%.
Turning to `Cc1cc(Cc2ccccc2)c(O)c(Cc2ccccc2)c1`, the growth is 111%.
On the same count and under the same terms, under `Nc1cc(N)ncn1` stands 113%; under `CC(C)(C)NCCC(O)c1cc(C(F)(F)F)nc2c(C(F)(F)F)cccc12` (centres undefined), 102%.
For `C=C(OC(C)=O)c1ccccc1`, the growth is 96.9%.
For the compound `O=Cc1c(O)c2ccccc2[nH]c1=O`, the growth is 106%.
As for `CN=S(=O)(OCCCCCOS(=O)(=NC)c1ccc(C)cc1)c1ccc(C)cc1` (centres undefined), the growth is 94%.
Still for that read-out and setting: under `CCOC(=O)c1c(C)[nH]c(C)c1C=O` stands 102%; under `O=C(NCc1ccccc1)/C(=C/c1ccccc1)NC(=O)c1ccccc1`, 102%.
With `O=c1cc(Cl)nc2ccccn12`, the growth is 110%.
Still for that read-out and setting: the same measure for `Oc1cc(O)c2c(c1)O[C@H](c1ccc(O)c(O)c1)[C@@H](O)C2`: 106%; for `CCOP(=O)(NC(c1ccccc1)c1ccccc1)OCC`: 109%.
Still for that read-out and setting: the same measure for `Cc1ccc2nc(N)nnc2c1`: 107%; for `Cc1ccc(S(N)(=O)=O)cc1Cl`: 103%; for `Nc1cc2ccccc2c(O)c1O`: 85.3%.
On to `CC(C)N1CC(=O)N2CSCC2C1=O` (centres undefined), for which the growth is 115%.
Still for that read-out and setting: the same measure for `CCOC(=N)CC(=O)Nc1cccc(C)c1Cl`: 118%.
Take `Cc1cc2c(C(C)C)c(O)c(O)c(C=Nc3ccccc3[N+](=O)[O-])c2c(O)c1-c1c(C)cc2c(C(C)C)c(O)c(O)c(C=Nc3ccccc3[N+](=O)[O-])c2c1O`: the growth was 96.6%.
The same measure, in the same setting: under `Cc1cc(C(=O)NN)c(C#N)c(=O)[nH]1` stands 100%; under `COC1OC(CO)C(OC)C(O)C1O` (centres undefined), 111%.
As to `CCOC(=O)/C(O)=C(\C=N\C(=S)Nc1ccc(Cl)c(Cl)c1)C(=O)OCC`, the growth is 116%.
On to `O=C(c1ccccc1)c1ccc(-c2ccc(O)cc2)cc1`, for which the growth is 59.1%.
On the same count and under the same terms, under `CC(=O)C1C(=O)C(=O)N(c2cccc([N+](=O)[O-])c2)C1=O` (centres undefined) stands 114%; under `CCOC(OCC)C(=O)c1ccccc1`, 88.8%.
Same read-out and setting: the same measure for `Cc1ccc(O)c(N)c1`: 112%.
The same measure, in the same setting: under `COC(=O)c1ccccc1C(=O)c1c(C)cc(C)cc1C` stands 94%; under `COc1cc(-c2ccc(NC(=O)CC(C)=O)c(OC)c2)ccc1NC(=O)CC(C)=O`, 108%; under `Oc1cccc(CNC2CCCCC2)c1`, 115%.
For the compound `COc1ccc(C(=O)C(=O)c2ccccc2)cc1`, the growth is 110%.
The same measure, in the same setting: the same measure for `CSc1cnc2ccccc2n1`: 86%.
On the same count and under the same terms, the same measure for `Nc1ccc2c(c1)Cc1cc(N)c(N)cc1-2`: 88.8%.
On the same count and under the same terms, the same measure for `CCCCN(C(=O)CC)c1ccccc1`: 108%; for `Nc1c(Br)cc(O)c2c1C(=O)c1ccccc1C2=O`: 55.4%; for `CC(=O)N(C(C)=O)c1ccc(C)cc1`: 106%.
As to `Cc1cc(CC(=O)NCCO)n(CCO)c(=O)c1`, the growth was 109%.
The same measure, in the same setting: under `CCOC(=O)c1ccc(NC(C)=O)o1` stands 99.6%.
